As usually defined, the AC50 is the midpoint of the concentration-response curve, whichever way the signal moves. A word on the IC50: it is the concentration needed to halve the response being measured. Broadly, the viability is a read-out of living cells in per cent, often relative to untreated cells.

A short description of test [1]: growth inhibition of DIPG glioma cells, dose response, cell-based, SU-DIPG-XVII, MIPE5.0, CellTiter-Glo, qHTS (AID 1347060; cut-off not given, nearly all actives have AC50 up to about 26 µM;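 on AC50: cells exposed to compound for 48 hours before viability readout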). The note with it: SU-DIPG-XVII viability, CellTiter-Glo ATP luminescence. (In ATP-based viability assays light output follows the ATP content of the culture.)
A short description of test [2]: growth inhibition of DIPG glioma cells, dose response, cell-based, JHH-DIPG-1, MIPE4.0, CellTiter-Glo, qHTS (AID 1347062; cut-off not given, nearly all actives have AC50 up to about 27 µM;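 on AC50: cells exposed to compound for two days before readout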). The note with it: JHH-DIPG-1 viability, CellTiter-Glo ATP luminescence.
Test [3] in a line: growth inhibition of DIPG glioma cells, dose response, cell-based, SU-DIPG-IV, MIPE4.0, CellTiter-Glo, qHTS (AID 1347063; cut-off not given, nearly all actives have AC50 up to about 30 µM;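 further: compound exposure lasted 48 hours before the viability readout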). The note with it: SU-DIPG-IV viability, CellTiter-Glo ATP luminescence.
Test [4] can be described thus: viability loss in pontine glioma line – cell-based, SU-DIPG-XXV, MIPE5.0, CellTiter-Glo, qHTS, dose response (AID 1347065; cut-off not given, nearly all actives have AC50 up to about 26 µM;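 further: cells exposed to compound for 48 hours before ATP readout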). The note with it: CellTiter-Glo ATP luminescence.
Test [5] can be described thus: SU-DIPG-VI glioma cell viability, MIPE4.0 library, CellTiter-Glo luminescence, qHTS (AID 1347066; cut-off not given, nearly all actives have AC50 up to about 30 µM;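 further: cells exposed to compound for 48 hours before readout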). The note with it: CellTiter-Glo ATP luminescence.
Test [6] can be described thus: JHH-DIPG-1 glioma cell viability, MIPE5.0 library, CellTiter-Glo luminescence, qHTS (AID 1347067; cut-off not given, nearly all actives have AC50 up to about 26 µM;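 further: cells exposed to compound for 48 hours before readout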). The note with it: JHH-DIPG-1 glioma viability, CellTiter-Glo ATP luminescence.
Test [7] is described as follows: SU-DIPG-XXV glioma cell viability, MIPE5.0 library, qHTS (AID 1347068; cut-off not given, nearly all actives have IC50 up to about 30 µM;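 on IC50: cells exposed to compound for 48 hours before viability readout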).
A short description of test [8]: sensitizers of A549 cells to miR-34 induction, primary screen, imaging, A549 dox-inducible miR-34, nuclei and caspase counts (AID 1347080;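 active means compounds whose cell count with miR-34 switched on is under 0.7 times the count with it off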). The note with it: A549 miR-34 inducible, Hoechst nuclei count, 48 h.
Test [9] can be described thus: survival rescue of mitochondrial mutant cells in low glucose, primary screen, MELAS cybrids, Rieske KO mouse fibroblasts, CellTiter-Glo (AID 1508586;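 active means mean z-score across replicates of 1.96 or higher in either the MELAS or the Rieske mutant cell line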;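 further: z relative to plate mean and SD of compound and empty wells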).
Test [10] in a line: modifiers of HSF1 nuclear foci, imaging, Selleck Cancer Library (AID 1347162; in the data active means plate-normalised HSF1 focus index below about 0.46). The note with it: human cells, at 10 µM; SSMD: measured here: HSF1 foci SSMD mean; cell count: measured here: cell number; plate-normalised HSF1 focus index: stronger effect = lower value.
A short description of test [11]: ovarian cancer cell viability with rucaparib, profiling panel, oncology-focused library, rucaparib conditional (AID 1508598). The note with it: patient-derived ovarian cancer cells, CellTiter-Glo viability, 144 h, stronger effect = lower value.
Where [12] appears, read: stronger effect = lower value, cell number ratio, induced over uninduced.
The mark [13] stands for this setting: measured here: relative caspase fold change +Dox/-Dox.
[14] abbreviates: measured here: total cells with miR-34 induction, stronger effect = lower value.
Where [15] appears, read: measured here: total cells without miR-34 induction.
Where [16] appears, read: MELAS cybrid survival, CellTiter-Glo 48 h, stronger effect = higher value.
[17] abbreviates: Rieske KO mouse fibroblast survival, CellTiter-Glo 72 h.

Results filed as inconclusive are left out. Calls of active or inactive are those of the source.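 How the source made its calls, unless noted: active means normalized viability below 100% at a tested concentration; inactive means the rest.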

For `CCN(CC)CCCCNc1nc2cc(Cl)c(Cl)cc2nc1-c1ccc(-c2cccs2)s1`, the AC50 in test [1] was 6.61 µM (active); in test [2], 7.43 µM (active); in test [3] it was 7.43 µM (active); in test [4], 5.25 µM (active); in test [5], 14.8 µM (active); in test [6], 9.34 µM (active).
As to `COC[C@H](NC(=O)c1cnc(C)s1)C(=O)N[C@@H](COC)C(=O)N[C@@H](Cc1ccccc1)C(=O)[C@@]1(C)CO1`, the concentration at half-maximal activity (AC50) in test [1] is 0.186 µM (active); in [2] it was 0.148 µM (active); in [3], 0.148 µM (active); in [5], 0.332 µM (active).
In the case of `CC(C)c1cnn2c(NCc3ccccc3)cc(N[C@@H](CO)[C@H](O)CO)nc12`, the AC50 was 0.263 µM (active) in [1]; 0.418 µM (active) in test [2]; 0.187 µM (active) in [3]; 0.235 µM (active) in [4]; 0.417 µM (active) in test [6]. For the same molecule, the IC50 in test [7] is 0.468 µM (active).
As for `CCOC(=O)[C@H]1O[C@@H]1C(=O)N[C@@H](CC(C)C)C(=O)NCCC(C)C`, the outcome in [1], in test [2], in [3], in test [4] and in [6] was inactive. The fold change in test [8] (setting [12]) was 0.97 (inactive); in test [8] (setting [13]), 0.856. Also, the results for the cell count in [8] (setting [14]) and in test [8] (setting [15]) were 4650 and 4800, respectively.
As for `COc1cc2c(NC3CCN(C(C)C)CC3)nc(C3CCCCC3)nc2cc1OCCCN1CCCC1`, the AC50 in test [1] was 23.5 µM (active); in test [2], 8.33 µM (active); in [3], 18.7 µM (active); in test [4], 20.9 µM (active). Moreover, the IC50 in test [7] was 23.5 µM (active).
For the molecule `CCOC(CN1C(=O)[C@](CC(=O)Nc2ccc(C)cc2)(NC(=O)Nc2ccc(C)cc2)c2ccccc21)OCC`, the concentration at half-maximal activity (AC50) in test [1] is 23.5 µM (active); in [3], 14.8 µM (active); in test [4], 18.6 µM (active); in test [6], 20.9 µM (active). Besides, in [2], the call was inactive. In addition, in test [7], the IC50 was 23.5 µM (active).
Turning to `Cc1ccc(S(=O)(=O)OCC(=O)Nc2ccc(C(=O)O)c(O)c2)cc1`, the outcome in test [1], in [2], in test [3], in test [4], in [5] and in [6] was inactive. In addition, the molecule was classed as inactive in test [7]. In addition, the fold change in [8] (setting [12]) was 0.894 (inactive); in test [8] (setting [13]) it was 0.798. Moreover, the values for the cell count in test [8] (setting [14]) and in test [8] (setting [15]) were 6690 and 7480, respectively. Further, the values for the z-score in test [9] (setting [16]) and in [9] (setting [17]) were -0.344 (inactive) and 0.295, respectively.
For `O=C(O)c1ccc2c(c1)nc(Nc1cccc(Cl)c1)c1ccncc12`, the concentration at half-maximal activity (AC50) in test [1] is 8.33 µM (active); in [2] it was 16.6 µM (active); in test [3] it was 7.43 µM (active); in [4], 4.68 µM (active); in test [6], 2.95 µM (active). The half-inhibitory concentration (IC50) in [7] is 7.42 µM (active). For the same molecule, the fold change in [8] (setting [12]) was 0.797 (inactive); in [8] (setting [13]) it was 0.974. Further, the cell count in test [8] (setting [14]) worked out at 5180; in [8] (setting [15]) it was 6500; in [10], 7390. Besides, the SSMD in [10] turned out to be 0.462. Further, in [10], the plate-normalised HSF1 focus index is 1.02 (inactive). The z-score was -0.486 (inactive) in [9] (setting [16]) and -0.116 in test [9] (setting [17]). Moreover, the viability in test [11] (at 0.000305 µM, OCI-C5x cells, with rucaparib 10 µM, 100% = cells with rucaparib alone) is 103% (inactive); in test [11] (at 0.000305 µM, OCI-C5x cells, without rucaparib), 125% (inactive); in [11] (at 0.000305 µM, OCI-P5x cells, with rucaparib 20 µM, 100% = cells with rucaparib alone) it was 103% (inactive); in test [11] (at 0.000305 µM, OCI-P5x cells, without rucaparib), 105% (inactive); in test [11] (at 0.00122 µM, OCI-C5x cells, with rucaparib 10 µM, 100% = cells with rucaparib alone), 119% (inactive); in test [11] (at 0.00122 µM, OCI-C5x cells, without rucaparib), 130% (inactive). Besides, the viability was 98.4% (active) in test [11] (at 0.00122 µM, OCI-P5x cells, with rucaparib 20 µM, 100% = cells with rucaparib alone); 111% (inactive) in [11] (at 0.00122 µM, OCI-P5x cells, without rucaparib); 106% (inactive) in [11] (at 0.00488 µM, OCI-C5x cells, with rucaparib 10 µM, 100% = cells with rucaparib alone); 118% (inactive) in test [11] (at 0.00488 µM, OCI-C5x cells, without rucaparib); 94% (active) in test [11] (at 0.00488 µM, OCI-P5x cells, with rucaparib 20 µM, 100% = cells with rucaparib alone); 104% (inactive) in test [11] (at 0.00488 µM, OCI-P5x cells, without rucaparib). Further, the viability in test [11] (at 0.0195 µM, OCI-C5x cells, with rucaparib 10 µM, 100% = cells with rucaparib alone) is 98% (active); in test [11] (at 0.0195 µM, OCI-C5x cells, without rucaparib) it was 126% (inactive); in [11] (at 0.0195 µM, OCI-P5x cells, with rucaparib 20 µM, 100% = cells with rucaparib alone), 96% (active); in test [11] (at 0.0195 µM, OCI-P5x cells, without rucaparib), 115% (inactive); in test [11] (at 0.0781 µM, OCI-C5x cells, with rucaparib 10 µM, 100% = cells with rucaparib alone), 99.7% (active); in [11] (at 0.0781 µM, OCI-C5x cells, without rucaparib), 116% (inactive). In addition, the viability in test [11] (at 0.0781 µM, OCI-P5x cells, with rucaparib 20 µM, 100% = cells with rucaparib alone) was 98.9% (active); in test [11] (at 0.0781 µM, OCI-P5x cells, without rucaparib) it was 110% (inactive); in test [11] (at 0.313 µM, OCI-C5x cells, with rucaparib 10 µM, 100% = cells with rucaparib alone) it was 96.1% (active); in [11] (at 0.313 µM, OCI-C5x cells, without rucaparib), 115% (inactive); in test [11] (at 0.313 µM, OCI-P5x cells, with rucaparib 20 µM, 100% = cells with rucaparib alone), 94.3% (active); in test [11] (at 0.313 µM, OCI-P5x cells, without rucaparib) it was 107% (inactive). Further, the viability in test [11] (at 1.25 µM, OCI-C5x cells, with rucaparib 10 µM, 100% = cells with rucaparib alone) was 68.3% (active); in test [11] (at 1.25 µM, OCI-C5x cells, without rucaparib), 91.5% (active); in test [11] (at 1.25 µM, OCI-P5x cells, with rucaparib 20 µM, 100% = cells with rucaparib alone) it was 74.7% (active); in test [11] (at 1.25 µM, OCI-P5x cells, without rucaparib), 89.4% (active); in test [11] (at 5 µM, OCI-C5x cells, with rucaparib 10 µM, 100% = cells with rucaparib alone), 43.6% (active); in [11] (at 5 µM, OCI-C5x cells, without rucaparib), 88.1% (active). The viability in test [11] (at 5 µM, OCI-P5x cells, with rucaparib 20 µM, 100% = cells with rucaparib alone) was 33.3% (active); in test [11] (at 5 µM, OCI-P5x cells, without rucaparib), 35.6% (active).

Values taken from PubChem BioAssay.
